# Compound activity (PubChem)
# TR SRC2 fluor cs: Total Fluorescence Counterscreen for Inhibitors of the Interaction of Thyroid Hormone Receptor and Steroid Receptor Coregulator 2. TRb/SRC2 Texas Red total fluorescence interference. Potency, µM (doses to about 106 µM), inactives show at the highest dose fluorescence change, negative = quenching. actives 0.29% (n = 280,000); active means well fitted curve in either direction with a large enough effect; inconclusive means small, poorly fitted or top-dose-only effect
#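 Flags fluorescent or light-absorbing compounds by total fluorescence, S + 2P, at 555 nm excitation and 632 nm emission. Mixture: 20 nM Texas Red SRC2 peptide, 0.6 uM human TRb LBD, 1 uM T3, 5% DMSO; compound exposure 5 h at ambient temperature.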
# Tau fibril FP: qHTS for Inhibitors of Tau Fibril Formation, Fluorescence Polarization; Microtubule-associated protein tau (Homo sapiens), P10636; K18 P301L tau heparin fibrillization, Alexa594 FP, 6 h; Potency, µM (series often up to 57.7 µM), without a hit: at the top dose activity, negative = inhibition, most hits filed as inhibitors; actives 0.39% (n = 280,000); further: nearly all actives have a fitted effect of over 55% in size
# Target sequence (P10636 561-689 P618L limits assumed): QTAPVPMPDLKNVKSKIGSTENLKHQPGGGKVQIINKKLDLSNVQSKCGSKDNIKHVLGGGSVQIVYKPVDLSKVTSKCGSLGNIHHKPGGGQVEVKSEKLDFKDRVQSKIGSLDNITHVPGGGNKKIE
#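 Human K18 P301L fragment (15 uM unlabeled plus 0.24 uM Alexa 594-labeled) in 100 mM sodium acetate pH 7 with compound, aggregation induced by 20 uM heparin for 6 hr at 37 C. ThT (30 uM) added for 1 hr, then Alexa 594 FP read.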
# TRb-SRC2 inh: qHTS for Inhibitors of the Interaction of Thyroid Hormone Receptor and Steroid Receptor Coregulator 2. Thyroid hormone receptor beta (Homo sapiens), P10828. TRbeta-SRC2 peptide binding, fluorescence polarization; receptor liganded with 1 µM T3. Potency, µM (highest dose often 106 µM), inactives show at the top dose activity change, negative = inhibition, usual class: inhibitors. actives 0.065% (n = 280,000);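 further: plate controls were bound peptide for no effect and peptide without receptor for full effect; nearly all actives have a fitted effect of over 50% in size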
# Target sequence (P10828 whole entry, looked up): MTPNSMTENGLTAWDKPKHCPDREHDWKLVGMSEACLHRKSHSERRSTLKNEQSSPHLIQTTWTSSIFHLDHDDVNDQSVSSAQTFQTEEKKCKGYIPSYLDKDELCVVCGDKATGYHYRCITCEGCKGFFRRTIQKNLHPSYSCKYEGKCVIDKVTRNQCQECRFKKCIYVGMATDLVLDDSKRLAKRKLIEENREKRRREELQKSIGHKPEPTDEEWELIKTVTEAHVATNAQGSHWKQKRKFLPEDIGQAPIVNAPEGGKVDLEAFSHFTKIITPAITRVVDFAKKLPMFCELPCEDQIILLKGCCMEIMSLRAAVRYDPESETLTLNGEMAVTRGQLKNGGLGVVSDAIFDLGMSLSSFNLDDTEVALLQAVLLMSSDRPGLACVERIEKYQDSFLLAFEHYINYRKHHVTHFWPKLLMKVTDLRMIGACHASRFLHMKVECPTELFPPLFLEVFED
#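 Assay buffer: 20 mM Tris-HCl, 100 mM NaCl, 10% glycerol, 1 mM EDTA, 0.01% NP-40, 1 mM DTT, 1 uM T3, 5% DMSO; TRb LBD 0.6 uM, Texas Red SRC2 20 nM; FP after 5 hr.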
# Tau fluor cs: Counterscreen qHTS for Inhibitors of Tau Fibril Formation, Fluorescence Polarization; tau K18 P301L Alexa594 fluorescence, heparin fibrillization; Potency, µM (series often up to 57.7 µM), without a hit: at the highest dose activity change, negative = decrease; actives 0.93% (n = 280,000); further: nearly all actives have a fitted effect of over 55% in size
#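 Human tau K18 P301L (15 uM unlabeled, 0.24 uM Alexa 594-labeled) in 100 mM sodium acetate pH 7 with 20 uM heparin, 6 hr at 37 C. ThT 30 uM added, 1 hr ambient; Alexa 594 FP and total fluorescence read at 555/632 nm.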
# Tau ThT inhib: qHTS for Inhibitors of Tau Fibril Formation, Thioflavin T Binding; Microtubule-associated protein tau (Homo sapiens), P10636; recombinant tau K18 P301L (four-repeat tau fragment), heparin-induced fibrillization, ThT fluorescence; Potency, µM (top dose mostly 57.4 µM), inactives show top-dose activity, negative = inhibition, usual class: inhibitors; actives 2.1% (n = 270,000); further: nearly all actives have a fitted effect of over 55% in size
#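 Recombinant human tau K18 fragment […] carrying P301L, 15 uM unlabeled plus 0.24 uM Alexa 594-labeled, was fibrillized with 20 uM heparin in 100 mM sodium acetate pH 7 for 6 hr at 37 C; 30 uM ThT fluorescence read after 1 hr.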
# Starred values were filed as active, the others as inactive; ? = inconclusive; . = no result shown; [ ] = another dose, or the depositor's remark. Most compounds without a hit are left out; they make up all but 3% or so of the library. Unless noted, the call rests on the fitted dose curve; in most records, active means well fitted curve in the direction sought with a large enough effect; inconclusive means small, poorly fitted or top-dose-only effect, or another doubt; inactive means no such curve, though single readings can be large; an effect the other way counts as inactive or inconclusive. Unless noted, on the % scale 0 is the no-effect control and ±100 the full control effect; potency means the concentration at half of the fitted maximal effect.
SMILES,TR SRC2 fluor cs,Tau fibril FP,TRb-SRC2 inh,Tau fluor cs,Tau ThT inhib
COC(=O)c1ccc(NC(=O)Nc2ccc(F)c(Cl)c2)cc1,-1%,16µM*,1%,?,?
Cc1cc(N=Nc2ccc(Cl)cc2)cc(CN2CCCC2)c1O,-3%,?,-4%,?,28µM*
O=C(O)CCC/C=C\C[C@H]1C(=O)C[C@@H](O)[C@@H]1/C=C/[C@@H](O)CCc1ccccc1,-1%,-6%,-6%,-6%,-5%
COc1cc(NC(=O)C(CC(C)C)NS(=O)(=O)c2ccc3c(c2)CCN3C(C)=O)cc(OC)c1 (stereo unspecified),0%,-8%,-4%,-15%,-4%
CCOc1ccccc1NC(=O)c1c(NCc2sccc2C)sc2c1CCCCC2,1%,-12%,-3%,-23%,?
COc1ccc(-c2cc(C(=O)Nc3sc4c(c3C(N)=O)CCC(C)C4)no2)cc1 (stereo unspecified),8%,-12%,0%,-10%,?
COc1cccc(NC(=O)C2CCCN2S(=O)(=O)c2ccc3nc(-c4ccccc4)[nH]c3c2)c1 (stereo unspecified),-7%,-15%,0%,-11%,-11%
Cc1ccc2onc(CC(=O)Nc3cccc(C(F)(F)F)c3)c2c1,4%,-4%,-2%,-2%,-2%
CSc1nc(/C=C2\C=Nc3ccccc32)c(O)n1C,-8%,11%,-6%,?,11µM*
CN(C)c1nc(=O)n(C2CCC(O)CC2)c(=O)n1C (stereo unspecified),0%[201 µM],.,0%[201 µM],.,.
COc1cc(OC)c(NC(=O)Nc2sc3nc4n(c(=O)c3c2C)CCC(C)CC4)cc1Cl (stereo unspecified),2%,11%,7%,4µM*[quencher],?
CCOC(=O)C1CCN(C(=O)c2ccc3c(c2)sc2nc(-c4ccc(C)cc4)cn23)CC1,?,-6%,-8%,12%,-1%
O=c1[nH][nH]c(-c2ccccc2O)c1C(C[N+](=O)[O-])c1ccccc1 (stereo unspecified),-1%,8%,2%,-8%,-18%
Cc1cccc(OCc2ccc(-c3nc(C#N)c(NCc4cccnc4)o3)o2)c1,9%,?,1%,?,?
Cc1cc(C)n2c(Nc3ccc(Cl)cc3)c(-c3ccsc3)nc2n1,1122µM*[quencher],-10%,1%,-18%,-8%
Nc1c2c(nc3ccc(Br)cc13)N(Cc1ccccc1)CC2,-2%,16%,0%,?,?
CN(C)c1ccc(-n2cc3c(=O)n(C)c(=O)n(C)c3c2)cc1,-7%,3%,-4%,-20%,2.8µM*
CCOc1ccc(OCC)c(NC(=O)c2cnc(SC)nc2-c2ccccc2)c1,8%,5%,1%,-23%,-8%
COc1ccc(C(=O)Nc2cccc(-c3nc4cccnc4s3)c2C)c(OC)c1,100µM*[quencher],-3%,-13%,-6%,?
C[Si](Cl)(Cl)[Si](C)(Cl)Cl,1%[201 µM],.,5%[201 µM],.,.
CCOc1ccc(C(=O)Nc2ccc3c(c2)OCCO3)cc1Br,-21%,3%,9%,16µM*[quencher],?
CN(C)c1ccc(-c2ccc3ncnc(NCc4ccccc4)c3c2)cc1,-4%,?,-9%,10µM*[quencher],?
CCN(CC)c1ccc(/C=C2\CCC(/C=C(\C#N)C(=O)Nc3ccccc3F)=C2N2CCOCC2)cc1,?,?,17%,?,?
COC(=O)c1c(NC(=O)c2nc3ccccc3s2)sc2c1CCN(C(C)=O)C2,-14%,-5%,6%,-23%,16µM*
O=C1c2ccccc2C(=O)c2c1cccc2N1CCCC1,0%,?,7%,?,14µM*
SMILES,TR SRC2 fluor cs,Tau fibril FP,TRb-SRC2 inh,Tau fluor cs,Tau ThT inhib
Cc1cccc(-n2ncc3c(Nc4ccc(Oc5ccc(Cl)cc5)cc4)ncnc32)c1,-8%,13µM*,0%,4µM*[quencher],8%
O=C(N/N=C/c1ccc(N2CCOCC2)o1)c1cccc([N+](=O)[O-])c1,9%,?,-4%,-20%,8.9µM*
CC(=O)Nc1ccc(/C=C/c2ccc3cccc([N+](=O)[O-])c3n2)cc1,-6%,-10%,13%,?,.
CC1=C(C(=O)Nc2ccc(C)cc2)C(c2ccc(Cl)cc2)n2nnnc2N1 (stereo unspecified),-1%,?,-1%,-17%,6%
CCOC(=O)OCC1OC(C#Cc2ccccc2)C=CC1Oc1cccc(N(C)C)c1 (stereo unspecified),0%[11.2 µM],1%[11.6 µM],8%[11.2 µM],-20%[11.6 µM],?
COc1cc(/C=N/NC(=O)c2ccc(CN(C)S(=O)(=O)c3ccc(C)cc3)cc2)ccc1O,-2%,6%,-2%,16µM*[quencher],?
O=C(Cn1c(-c2cccs2)cc2ccccc21)N1CCN(c2ccccc2F)CC1,100µM*[quencher],-3%,-27%,-7%,-1%
O=[N+]([O-])c1cccnc1N1CCC(c2cc(-c3cccc(C(F)(F)F)c3)n[nH]2)CC1,-4%,-9%,-1%,?,14µM*
O=C(CN1CC[n+]2c(-c3cccs3)csc21)c1ccc(-c2ccccc2)cc1,1%,5%,-8%,22%,27%
Cc1ccccc1NC(=O)c1cnc2sc(N3CCCC3)nn2c1=O,2%,-4%,2%,-1%,1%
CN1/C(=C/C2CC(=O)N(c3cccc4ccccc34)C2=O)C(C)(C)c2ccccc21 (stereo unspecified),1%,-2%,-10%,-17%,?
Cc1ccc(CS(=O)(=O)c2ncc(Cl)c(C(=O)Nc3nc4ccc(C)cc4s3)n2)cc1,0%,-17%,-2%,?,22µM*
Cc1ccc(NC(=O)Nc2cn(CC(C)C)c(=O)c3ccccc23)cc1N(C)C,-8%,?,2%,25µM*[quencher],?
Cc1ccc2[nH]c3c(c2c1)CCc1cn[nH]c1-3,-15%,?,8%,25µM*[quencher],13µM*
Cc1cc2cc(CNC(=O)c3ccc(S(=O)(=O)N4CCCC4)cc3)ccc2n1C,45µM*[fluorescent],?,35µM*,-4%,?
CN(c1ccccc1)S(=O)(=O)c1cccc(NC(=O)c2ccc3ncsc3c2)c1,-3%,?,0%,16µM*[quencher],-7%
CCc1ccc(-n2nc(CO)c(C(=O)NCc3cccs3)n2)cc1,2%,7%,-9%,6%,2%
COc1ccc(-n2nnnc2SCC(=O)Nc2ccccc2N2CCOCC2)cc1OC,2%,-80%,3%,-17%,10µM*
